From PubChem BioAssay come the findings set out here.

In test [1] the test system is Human papillomavirus type 1a protein E7 (residues 44-93). The test is described as follows: HPV1a E7 fragment binders on microarrays, primary screen, biochemical, small-molecule microarray, residues 44-93, 635 nm fluorescence (AID 1108).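 Also: E7 fragment applied at 1 µg/mL in TBST for 1 h at 4 C; score combines spot fluorescence with its signal to noise ratio.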 Conditions: small-molecule microarray binding, fluorescence 635 nm; higher = more signal.
A short description of test [2]: modulators of HCV replicon luciferase signal, primary screen, HCV replication inhibitor project, Huh7 cells, luciferase reporter (AID 1109).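 Also: huh7 hepatoma cells harbouring a luciferase neomycin HCV replicon reporter; luciferase luminescence as measure of HCV replicon replication; test concentration not given here.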 The settings on record: 48 h, higher = more signal. For orientation: A replicon is a self-replicating genome or part of one, used to study replication in cells.
Test [3] has as its target Left-right determination factor 2 (Homo sapiens) (UniProt O00292). Description: LEFTY2 binders on small-molecule microarrays, primary screen, biochemical, small-molecule microarray, 635 nm fluorescence scan (AID 1110). The settings on record: LEFTY2 binding, higher = more signal.
Test [4] has as its target Calmodulin-1 (Homo sapiens) (UniProt P0DP23). Description: CALM1 binders on microarrays, EGTA buffer, profiling panel, biochemical, small-molecule microarray, Cy5-labelled CALM1 (AID 1111).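 Also: labelled calmodulin applied in Tris saline Tween buffer holding calcium plus EGTA and DTT.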 Conditions: Cy5-CALM1 binding fluorescence, higher = more signal.
Test [5] shares this target. Description: calcium-bound CALM1 binders on microarrays, profiling panel, artefact control for SMM control-protein annotation, biochemical, small-molecule microarray, Cy5-labelled CALM1, plus calcium (AID 1112).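 Also: score merges spot fluorescence with signal to noise from triplicate slides.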 Conditions: Cy5-CALM1 binding fluorescence, higher = more signal.
Test [6] can be described thus: small-molecule microarray binders of probe aWnt5a, primary screen, biochemical, biotinylated probe, 635/667 nm fluorescence (AID 1113).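 Also: score merges 667 nm fluorescence intensity with signal-to-noise per printed feature.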 The settings on record: higher = more signal.
Test [7] in a line: small-molecule microarray binders of probe aShh, primary screen, biochemical, biotinylated probe, 635/667 nm fluorescence (AID 1114).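 Also: probe is biotin-labelled aShh protein from a stem cell growth factor screen; measures binding of labelled protein to compounds printed on the slide; score merges feature fluorescence at 667 nm with signal-to-noise.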 Conditions: higher = more signal.
Test [8] is described as follows: small-molecule microarray binders of probe aNog, primary screen, biochemical, biotinylated probe, 635/667 nm fluorescence (AID 1115).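 Also: probe is biotinylated aNog protein used at 0.15 µg/mL for 1 h at 4 C; z-score combines 667 nm fluorescence of each spot with its signal to noise.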 Conditions: higher = more signal.
For test [9], the target named is Torsin-1A-interacting protein 1 (Homo sapiens) (UniProt Q5JTV8). Description: LAP1 binders from COS7 cell lysate, primary screen, small-molecule microarray, 635/667 nm fluorescence (AID 1116). The settings on record: COS7-hLAP1 lysate binding, 635 nm fluorescence, higher = more signal.
Torsin-1A-interacting protein 1 (Homo sapiens), sequence (Q5JTV8 whole entry, looked up): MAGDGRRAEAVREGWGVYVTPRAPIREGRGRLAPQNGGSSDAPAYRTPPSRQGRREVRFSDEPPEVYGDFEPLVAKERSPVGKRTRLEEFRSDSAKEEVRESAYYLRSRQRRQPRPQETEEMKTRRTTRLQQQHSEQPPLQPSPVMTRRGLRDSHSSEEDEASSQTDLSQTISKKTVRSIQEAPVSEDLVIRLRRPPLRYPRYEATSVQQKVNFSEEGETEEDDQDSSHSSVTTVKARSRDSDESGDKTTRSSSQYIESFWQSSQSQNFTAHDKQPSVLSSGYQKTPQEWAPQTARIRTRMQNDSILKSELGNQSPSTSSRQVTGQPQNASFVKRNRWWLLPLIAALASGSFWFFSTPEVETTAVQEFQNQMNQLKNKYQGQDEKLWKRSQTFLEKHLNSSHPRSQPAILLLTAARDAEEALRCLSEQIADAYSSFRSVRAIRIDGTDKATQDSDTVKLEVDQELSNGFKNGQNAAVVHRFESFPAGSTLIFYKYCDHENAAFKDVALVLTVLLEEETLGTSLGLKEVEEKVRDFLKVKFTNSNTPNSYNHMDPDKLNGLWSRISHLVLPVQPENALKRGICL
Test [10] deals with Alpha-bungarotoxin (Bungarus multicinctus) (UniProt P60615). Description: alpha-bungarotoxin binders on microarray, profiling panel, artefact control for SMM control protein annotation, biochemical, small-molecule microarray, Alexa647 label, 635/667 nm fluorescence (AID 1117). The settings on record: alpha-BTX-A647 binding fluorescence, higher = more signal.
Alpha-bungarotoxin (Bungarus multicinctus), sequence (P60615 whole entry, looked up): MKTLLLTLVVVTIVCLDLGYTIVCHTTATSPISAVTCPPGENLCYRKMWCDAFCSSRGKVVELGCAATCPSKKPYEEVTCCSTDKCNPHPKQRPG

Left-right determination factor 2 (Homo sapiens), sequence (O00292 whole entry, looked up): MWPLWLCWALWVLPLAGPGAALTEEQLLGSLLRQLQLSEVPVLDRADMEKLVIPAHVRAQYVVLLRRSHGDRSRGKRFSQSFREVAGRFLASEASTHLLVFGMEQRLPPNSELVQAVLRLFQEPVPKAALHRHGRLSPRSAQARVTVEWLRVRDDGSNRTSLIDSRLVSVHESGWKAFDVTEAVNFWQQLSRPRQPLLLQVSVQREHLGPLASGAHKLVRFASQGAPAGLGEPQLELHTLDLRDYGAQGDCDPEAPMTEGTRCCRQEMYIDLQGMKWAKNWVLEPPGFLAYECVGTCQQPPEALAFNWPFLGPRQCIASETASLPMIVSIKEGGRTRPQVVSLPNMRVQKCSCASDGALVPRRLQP

As for `CN(C)CCCNC(=O)[C@@]1(c2ccc([N+](=O)[O-])cc2)CC(=O)N(CC23CC4CC(CC(C4)C2)C3)[C@@H]1c1ccc(CO)cc1I`, the composite z-score in test [1] is 1.39; in test [3], 0.703; in [4], 0.307; in test [5] it was -0.0622; in test [6], 0.0668; in test [7], 0.462. Moreover, the composite z-score in test [8] worked out at 0.192; in test [9], 1.27; in [10], 1.15. In [2], this compound came in with a z-score of -3.54.
Consider `[N-]=[N+]=Nc1ccccc1C[C@]1(C(N)=O)N=C(c2ccc(OCCCO)cc2)O[C@H]1c1ccccc1N=[N+]=[N-]`, for which the composite z-score in test [1] is 1.38; in [3] it was -0.0114; in [4], 1.55; in [5] it was 0.873; in test [6], 0.0799; in test [7], 0.162. Also, the composite z-score in [8] came to 1.03; in test [9], 0.776; in test [10] it was 0.702. The same compound yielded a z-score in test [2] of -2.55.
Regarding `COCCOC(=O)N1C(=O)[C@@]2(c3cc(C#Cc4ccc(OC)cc4)ccc31)[C@H](C(=O)Nc1nc3ccccc3s1)[C@H]1C(=O)O[C@H](c3ccccc3)[C@H](c3ccccc3)N1[C@@H]2c1ccc(OCCO)cc1`, the composite z-score in test [1] was 1.17; in test [3], 0.785; in [4] it was 0.762; in test [5] it was -0.621; in test [6] it was -0.0704; in [7] it was -0.223. Moreover, the composite z-score was -0.268 in [8], 0.179 in test [9] and 1 in test [10]. The z-score in test [2] is -2.19.
In the case of `CCOc1cc(C(O)C2C=CC3C(=O)N(C)C(=O)C3N2Nc2ccccc2)ccc1O` (stereo not given), the composite z-score in [1] was 1.24; in [3], 0.0031; in test [4] it was 0.796; in [5], -0.211; in test [6], -0.0165; in [7], -0.155. Besides, the results for the composite z-score in [8], in test [9] and in [10] were -0.145, 1.92 and 0.848, respectively. The z-score in test [2] was -0.146.
As for `CN1C(=O)C2C=CC(C(O)c3ccc(F)cc3)N(Nc3ccccc3)C2C1=O` (stereo not given), the composite z-score in [1] was 0.793; in [3], 0.0204; in test [4], 0.746; in test [5], 0.693; in test [6], -0.0165; in test [7], -0.412. The composite z-score in [8] was -0.305; in test [9], 0.635; in [10], 1.62. In test [2], this compound came in with a z-score of -0.216.
Take `COC(=O)[C@@]1(Cc2ccccc2N=[N+]=[N-])N=C(c2ccc(OCCCO)cc2)O[C@H]1c1ccccc1N=[N+]=[N-]`: the composite z-score was 0.193 in test [1]; -0.182 in test [3]; 0.178 in test [4]; -0.62 in test [5]; 0.027 in [6]; -0.064 in [7]. In addition, the values for the composite z-score in [8], in test [9] and in test [10] were 1.05, 0.435 and 0.726, respectively. The same compound returned a z-score in test [2] of -3.4.
As for `COCCOC(=O)N1C(=O)[C@@]2(c3cc(C#CCCO)ccc31)[C@H](C(=O)Nc1nc3ccccc3s1)[C@H]1C(=O)O[C@H](c3ccccc3)[C@H](c3ccccc3)N1[C@@H]2c1ccccc1OCCO`, the composite z-score in test [1] is 0.792; in test [3], 0.674; in [4], 0.827; in test [5], -0.112; in test [6], -0.0025; in test [7], 0.0469. Also, the figures for the composite z-score in test [8], in test [9] and in test [10] were -0.588, 0.811 and 1.45, respectively. For the same compound, in [2], the z-score was -1.71.
As to `[N-]=[N+]=Nc1ccccc1[C@@H]1OC(c2ccc(OCCCO)cc2)=N[C@]1(Cc1ccccc1)C(=O)NCC(O)CO` (stereo not given in full), the composite z-score in test [1] is 0.883; in [3], -0.879; in [4], 2.21; in test [5], 1.18; in test [6], 0.0189; in [7], 0.4. Also, the composite z-score is -0.4 in test [8], 2.95 in test [9] and 2.56 in [10]. For the same compound, in test [2], the z-score is -1.34.
Regarding `Cc1ccc(S[C@]2(C(=O)O)CC(=O)N(Cc3cc(C(F)(F)F)cc(C(F)(F)F)c3)[C@@H]2c2ccc(CO)cc2)cc1`, the composite z-score in test [1] was -0.0234; in test [3], -2.28; in test [4], -0.743; in [5], 0.168; in test [6], -0.226; in test [7], -0.0483. The composite z-score is -0.0733 in test [8], -0.155 in test [9] and -0.876 in test [10]. Further, the z-score in test [2] is -0.0295.
For the compound `CCOC(=O)C[C@H]1[C@H](OC(=O)Cc2ccc3c(c2)OCO3)[C@@H](NC(=O)Cc2ccc(OC)cc2)c2cc(OCCCO)ccc2N1C(=O)c1ccc2ccccc2n1`, the composite z-score was 0.189 in test [1]; 0.155 in test [3]; -0.22 in test [4]; -0.0545 in [5]; -0.0792 in test [6]; 0.23 in test [7]. Besides, the composite z-score was -0.134 in [8], 0.526 in test [9] and 0.424 in [10]. The compound also came in with a z-score in [2] of -0.763.
For the compound `C=CCN1C(=O)[C@@]2(CCS(=O)(=O)c3ccccc3)N=C(c3ccc(OCCCO)cc3)O[C@H]2c2ccccc21`, the composite z-score in [1] is 1.42; in test [3], 0.876; in test [4] it was 1.94; in test [5], -0.313; in test [6] it was 0.0215; in [7], -0.304. The composite z-score in [8] stood at 0.906; in test [9], 0.791; in [10], 1.22. In addition, the z-score in test [2] is -1.97.
As to `COCCOC(=O)N1C(=O)[C@@]2(c3cc(C#Cc4ccc(OC)cc4)ccc31)[C@H](c1ccc(O)cc1)N1[C@H](c3ccccc3)[C@H](c3ccccc3)OC(=O)[C@H]1[C@@H]2C(=O)N1CCCCCCC1`, the composite z-score in [1] was 0.699; in test [3], 0.187; in test [4], 1.54; in test [5] it was 0.946; in test [6], -0.151; in test [7], 0.199. Besides, the figures for the composite z-score in test [8], in [9] and in test [10] were 1.48, 2.14 and 0.63, respectively. This compound displayed a z-score in test [2] of -0.48.
Regarding `COc1ccc([Si](C)(C)[C@@H]2[C@@H](CC(=O)N3Cc4ccccc4C[C@H]3CO)O[C@]3(C(=O)N(C)c4ccccc43)[C@H]2C)cc1`, the composite z-score was 0.215 in test [1]; 0.812 in test [3]; 0.617 in test [4]; -0.0353 in test [5]; 0.0102 in test [6]; 0.123 in test [7]. The composite z-score in [8] is -0.0692; in test [9], 0.907; in test [10] it was 0.794. The compound further displayed a z-score in test [2] of -4.84.
